About 83,000 compounds went through this panel and 20% of them were active in at least one assay; those are over-represented in the sample as a whole.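 A percent growth of 40 corresponds to 60% growth inhibition; 0 means no net growth; -100 means all cells died. Active threshold: below 10.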 Activity calls are given as the source filed them.
Tests used:
Test in all cases: NCI-60 one-dose screen, 48 h (100 = growth as untreated, 0 = no growth, -100 = all killed)
Conditions in all cases: 10 µM unless noted
RPMI-8226 leukemia = tested on: RPMI-8226 leukemia
OVCAR-8 ovarian = tested on: OVCAR-8 ovarian
OVCAR-5 ovarian = tested on: OVCAR-5 ovarian
OVCAR-4 ovarian = tested on: OVCAR-4 ovarian
SK-OV-3 ovarian = tested on: SK-OV-3 ovarian
IGROV1 ovarian = tested on: IGROV1 ovarian
OVCAR-3 ovarian = tested on: OVCAR-3 ovarian
HS 578T breast = tested on: HS 578T breast
NCI/ADR-RES ovarian = tested on: NCI/ADR-RES ovarian

Measured: growth

CC1=C([Se]CC(OC(=O)CC[Se]c2ccccc2)C(=O)NCCCCCC(=O)OCc2ccccc2)C(=O)c2ccccc2C1=O (stereo not given)
active: OVCAR-3 ovarian -3.7% | HS 578T breast -13.4%
inactive: RPMI-8226 leukemia 49.1% | OVCAR-8 ovarian 10.6% | OVCAR-5 ovarian 39.7% | OVCAR-4 ovarian 42.5% | SK-OV-3 ovarian 39.4% | IGROV1 ovarian 15.9% | NCI/ADR-RES ovarian 11.9%

C[C@H]1[C@H]2[C@H]3CC[C@@H]4[C@@]5(C)C/C(=C/c6ccco6)C(=O)C(C)(C)[C@@H]5CC[C@@]4(C)[C@]3(C)CC[C@]23CO[C@]1(C)[C@@H](C(=O)/C=C\c1ccco1)C3
inactive: RPMI-8226 leukemia 78% | OVCAR-8 ovarian 98.8% | OVCAR-5 ovarian 113% | OVCAR-4 ovarian 90.7% | SK-OV-3 ovarian 108% | IGROV1 ovarian 101% | OVCAR-3 ovarian 103% | HS 578T breast 94% | NCI/ADR-RES ovarian 108%

Nc1n[nH]c(-c2cc(Cl)ccc2O)c1-c1ccccc1
inactive: RPMI-8226 leukemia 91.1% | OVCAR-8 ovarian 91% | OVCAR-5 ovarian 67.4% | OVCAR-4 ovarian 86.3% | SK-OV-3 ovarian 96.7% | IGROV1 ovarian 96% | OVCAR-3 ovarian 107% | HS 578T breast 85.3% | NCI/ADR-RES ovarian 79.3%

C=CCSc1nc2ccccc2cc1/C=N/O
inactive: RPMI-8226 leukemia 86.7% | OVCAR-8 ovarian 89.6% | OVCAR-5 ovarian 78.6% | OVCAR-4 ovarian 107% | SK-OV-3 ovarian 68.2% | IGROV1 ovarian 74.1% | OVCAR-3 ovarian 92.1% | HS 578T breast 72.2% | NCI/ADR-RES ovarian 97.2%

Nc1n[nH]c2cc(F)c([C@@H]3Nc4c(F)cc5[nH]ncc5c4[C@H]4C5CCC(C5)[C@@H]34)cc12 (stereo not given in full)
active: RPMI-8226 leukemia 5.57% | OVCAR-3 ovarian 8.71%
inactive: OVCAR-8 ovarian 29.2% | OVCAR-5 ovarian 35.1% | OVCAR-4 ovarian 44.2% | SK-OV-3 ovarian 34% | IGROV1 ovarian 17.2% | HS 578T breast 26.8% | NCI/ADR-RES ovarian 11.8%

COc1ccc(C2c3ccc4ccccc4c3Oc3nc(C)[nH]c(=O)c32)cc1 (stereo not given)
inactive: RPMI-8226 leukemia 102% | OVCAR-8 ovarian 101% | OVCAR-5 ovarian 114% | OVCAR-4 ovarian 113% | SK-OV-3 ovarian 100% | IGROV1 ovarian 95.8% | OVCAR-3 ovarian 108% | HS 578T breast 96.3% | NCI/ADR-RES ovarian 93.9%

CS(=O)c1cccc(-c2ccc3nc(N)n(-c4ccc(C(F)(F)F)cc4)c(=O)c3c2)c1 (stereo not given)
inactive: RPMI-8226 leukemia 97.4% | OVCAR-8 ovarian 96.3% | OVCAR-5 ovarian 100% | OVCAR-4 ovarian 100% | SK-OV-3 ovarian 102% | IGROV1 ovarian 102% | OVCAR-3 ovarian 101% | HS 578T breast 88.4% | NCI/ADR-RES ovarian 103%

Cc1cc(=O)oc2c1ccc1oc(C#N)c(C)c12
inactive: RPMI-8226 leukemia 88.9% | OVCAR-8 ovarian 99.5% | OVCAR-5 ovarian 92.4% | OVCAR-4 ovarian 93.1% | SK-OV-3 ovarian 107% | IGROV1 ovarian 106% | OVCAR-3 ovarian 98.6% | HS 578T breast 91.2% | NCI/ADR-RES ovarian 96.2%

CCOC(=O)c1c(-c2ccc(Cl)cc2)c(C#N)c(=O)n(-c2ccccc2CC)c1N
inactive: RPMI-8226 leukemia 69.3% | OVCAR-8 ovarian 87.1% | OVCAR-5 ovarian 92.6% | OVCAR-4 ovarian 98.1% | SK-OV-3 ovarian 102% | IGROV1 ovarian 99.8% | OVCAR-3 ovarian 87.8% | HS 578T breast 102% | NCI/ADR-RES ovarian 91.9%

Cc1ccc(C(=NN=C(N)N)c2ccc(C)cc2)cc1
active: RPMI-8226 leukemia 1.96% | OVCAR-8 ovarian 6.75% | SK-OV-3 ovarian -10.8% | IGROV1 ovarian 5.38% | OVCAR-3 ovarian -34.8% | NCI/ADR-RES ovarian 6.63%
inactive: OVCAR-5 ovarian 30.8% | OVCAR-4 ovarian 31.2% | HS 578T breast 32.4%

CC(C)(C)OC(=O)Nc1ccc2c(c1)C(NC(=O)Nc1cccc(C#N)c1)CC(C)(C)O2 (stereo not given)
inactive: RPMI-8226 leukemia 22.3% | OVCAR-8 ovarian 45.6% | OVCAR-5 ovarian 87.6% | OVCAR-4 ovarian 38.6% | SK-OV-3 ovarian 58% | IGROV1 ovarian 46% | OVCAR-3 ovarian 48% | HS 578T breast 85.5% | NCI/ADR-RES ovarian 48%

CC(=O)N1C(=S)NC(=O)C1Cn1c(-c2ccccc2)nc2ccccc21 (stereo not given)
inactive: RPMI-8226 leukemia 97.3% | OVCAR-8 ovarian 102% | OVCAR-5 ovarian 103% | OVCAR-4 ovarian 102% | SK-OV-3 ovarian 94.3% | IGROV1 ovarian 92.5% | OVCAR-3 ovarian 101% | HS 578T breast 96% | NCI/ADR-RES ovarian 102%

COc1cc(OC)cc(C2CC(=O)Nc3c2c(C)nn3-c2nc3ccccc3[nH]2)c1 (stereo not given)
active: RPMI-8226 leukemia -8.64% | SK-OV-3 ovarian -2.88% | OVCAR-3 ovarian 7.11%
inactive: OVCAR-8 ovarian 17.8% | OVCAR-5 ovarian 50.2% | OVCAR-4 ovarian 42.4% | IGROV1 ovarian 14.6% | HS 578T breast 27.1% | NCI/ADR-RES ovarian 64.3%

COc1ccc(/C=N\NC(=O)c2cc(-c3ccc(Br)cc3)n(-c3ccc(S(N)(=O)=O)cc3)n2)cc1
inactive: RPMI-8226 leukemia 61.1% | OVCAR-8 ovarian 72% | OVCAR-5 ovarian 82.5% | OVCAR-4 ovarian 57.6% | SK-OV-3 ovarian 74.1% | IGROV1 ovarian 46.2% | OVCAR-3 ovarian 21.2% | HS 578T breast 22.4% | NCI/ADR-RES ovarian 31.4%

Cc1ccc(S(=O)(=O)N/N=C\c2cc(Cl)ccc2O)cc1
inactive: RPMI-8226 leukemia 82.3% | OVCAR-8 ovarian 91.2% | OVCAR-5 ovarian 82% | OVCAR-4 ovarian 102% | SK-OV-3 ovarian 63.3% | IGROV1 ovarian 51% | OVCAR-3 ovarian 115% | HS 578T breast 91.3% | NCI/ADR-RES ovarian 71%

Cc1ccc(N2CCN(C(=S)c3cccs3)CC2)cc1
inactive: RPMI-8226 leukemia 95.6% | OVCAR-8 ovarian 100% | OVCAR-5 ovarian 96.8% | OVCAR-4 ovarian 107% | SK-OV-3 ovarian 106% | IGROV1 ovarian 99.3% | OVCAR-3 ovarian 113% | HS 578T breast 124% | NCI/ADR-RES ovarian 112%

CCCCC1CCCCN1C(=O)OCC (stereo not given)
inactive: RPMI-8226 leukemia 118% | OVCAR-8 ovarian 106% | OVCAR-5 ovarian 98.4% | OVCAR-4 ovarian 112% | SK-OV-3 ovarian 99.1% | IGROV1 ovarian 112% | OVCAR-3 ovarian 112% | HS 578T breast 116% | NCI/ADR-RES ovarian 113%

O=C(Nc1ccc(Cl)cc1)Nc1ccc(Cl)c(C(F)(F)F)c1
active: RPMI-8226 leukemia -32.9% | OVCAR-5 ovarian 1.37% | SK-OV-3 ovarian -27.1% | OVCAR-3 ovarian 4.12% | NCI/ADR-RES ovarian -37.1%
inactive: OVCAR-8 ovarian 19.9% | OVCAR-4 ovarian 30.6% | IGROV1 ovarian 29.8% | HS 578T breast 19.7%

CCc1ccccc1-n1c(-c2ccc(Cl)cc2)cc(-c2ccc(OC)cc2)c(C#N)c1=O
inactive: RPMI-8226 leukemia 78.5% | OVCAR-8 ovarian 102% | OVCAR-5 ovarian 94.7% | OVCAR-4 ovarian 90% | SK-OV-3 ovarian 103% | IGROV1 ovarian 80% | OVCAR-3 ovarian 100% | HS 578T breast 98.7% | NCI/ADR-RES ovarian 95.1%

CCc1c2c(nc3ccc(OC(=O)NCc4ccc(B5OC(C)(C)C(C)(C)O5)cc4)cc13)-c1cc3c(c(=O)n1C2)COC(=O)[C@]3(O)CC
inactive: RPMI-8226 leukemia 10.1% | IGROV1 ovarian 11% | HS 578T breast 23.4%
active: OVCAR-8 ovarian 4.49% | OVCAR-5 ovarian -12.3% | OVCAR-4 ovarian 6.46% | SK-OV-3 ovarian -1.86% | OVCAR-3 ovarian -24.7% | NCI/ADR-RES ovarian -6.58%

CCOC(=O)c1c(/C=C/C(=O)O)nc2ccccc2c1/C=C/c1ccccc1
inactive: RPMI-8226 leukemia 10.9% | OVCAR-8 ovarian 31.2% | OVCAR-5 ovarian 57.4% | OVCAR-4 ovarian 60.5% | SK-OV-3 ovarian 93.6% | IGROV1 ovarian 52.1% | OVCAR-3 ovarian 13.3% | HS 578T breast 18.7% | NCI/ADR-RES ovarian 32.7%

COCN1CCC2N(COC)CCC3N(COC)CCC1N23 (stereo not given)
inactive: RPMI-8226 leukemia 118% | OVCAR-8 ovarian 99% | OVCAR-5 ovarian 103% | OVCAR-4 ovarian 110% | SK-OV-3 ovarian 101% | IGROV1 ovarian 126% | OVCAR-3 ovarian 116% | HS 578T breast 124% | NCI/ADR-RES ovarian 108%

c1ccc2cc3nc4cc5ccccc5cc4nc3cc2c1
inactive: RPMI-8226 leukemia 58.6% | OVCAR-8 ovarian 84.8% | OVCAR-5 ovarian 91.6% | OVCAR-4 ovarian 104% | SK-OV-3 ovarian 97.3% | IGROV1 ovarian 86.7% | OVCAR-3 ovarian 96.7% | HS 578T breast 102% | NCI/ADR-RES ovarian 73.4%

COc1c(CCC[P+](c2ccccc2)(c2ccccc2)c2ccccc2)cc2c(c1OC)OCO2
active: RPMI-8226 leukemia 8.37% | OVCAR-8 ovarian 8.63% | OVCAR-4 ovarian 6.3% | OVCAR-3 ovarian 7.21%
inactive: OVCAR-5 ovarian 30.4% | SK-OV-3 ovarian 14.1% | IGROV1 ovarian 21.2% | HS 578T breast 11.7% | NCI/ADR-RES ovarian 103%

O=c1[nH][n+](-c2ccc(Cl)cc2)no1
inactive: RPMI-8226 leukemia 79.2% | OVCAR-8 ovarian 69.9% | OVCAR-5 ovarian 77% | OVCAR-4 ovarian 83.5% | SK-OV-3 ovarian 86.8% | IGROV1 ovarian 70.5% | OVCAR-3 ovarian 86.8% | HS 578T breast 98.5% | NCI/ADR-RES ovarian 79.9%

O=C(Nc1ccccc1-c1nc2ccccc2c(=O)[nH]1)c1cc2ccccc2[nH]1
inactive: RPMI-8226 leukemia 98% | OVCAR-8 ovarian 87.4% | OVCAR-5 ovarian 95.3% | OVCAR-4 ovarian 105% | SK-OV-3 ovarian 78.4% | IGROV1 ovarian 69.2% | OVCAR-3 ovarian 102% | HS 578T breast 85.8% | NCI/ADR-RES ovarian 98.1%

COc1ccc(C2=NN(C(=O)c3cc(OC)c(OC)c(OC)c3)C(c3ccc(Cl)cc3)C2)cc1OC (stereo not given)
inactive: OVCAR-8 ovarian 34.4% | OVCAR-5 ovarian 41.4% | OVCAR-4 ovarian 52% | SK-OV-3 ovarian 25.8% | IGROV1 ovarian 36.7%
active: RPMI-8226 leukemia -18.4% | OVCAR-3 ovarian -35.2% | HS 578T breast 0.152% | NCI/ADR-RES ovarian -36.3%

COc1cc(Cn2ncc3ccc(NC(=O)c4cc5ccccc5oc4=N)cc32)cc(OC)c1OC
inactive: RPMI-8226 leukemia 51.7% | OVCAR-8 ovarian 86.8% | OVCAR-5 ovarian 58.3% | OVCAR-4 ovarian 86.6% | SK-OV-3 ovarian 79.4% | IGROV1 ovarian 46% | OVCAR-3 ovarian 38.8% | HS 578T breast 90% | NCI/ADR-RES ovarian 50%

COCCN(C(=O)c1ccc(F)cc1F)c1c(N)n(Cc2ccccc2)c(=O)[nH]c1=O
active: IGROV1 ovarian 2.97%
inactive: RPMI-8226 leukemia 112% | OVCAR-8 ovarian 112% | OVCAR-5 ovarian 92.2% | OVCAR-4 ovarian 98.9% | SK-OV-3 ovarian 111% | OVCAR-3 ovarian 115% | HS 578T breast 107% | NCI/ADR-RES ovarian 110%

COc1ccc(C(=NN=C(N)N)c2ccc(OC)cc2)cc1
inactive: RPMI-8226 leukemia 49.4% | OVCAR-8 ovarian 56.7% | OVCAR-5 ovarian 69.1% | OVCAR-4 ovarian 39.3% | SK-OV-3 ovarian 11% | IGROV1 ovarian 36.3% | OVCAR-3 ovarian 17% | HS 578T breast 65% | NCI/ADR-RES ovarian 83.5%

Reference: PubChem BioAssay (NCI)
